{
  "source": "paper PMC4552634",
  "about": "“A New Set of Chemical Starting Points with Plasmodium falciparum Transmission-Blocking Potential for Antimalarial Drug Discovery” (PLoS ONE, 2015)",
  "note": "The whole screen tested about 13,000 compounds, of which about 3,200 (25%) showed an effect of 50% or more. The list shows a part of the results.",
  "data": [
    {"test_system": "P. falciparum stage V gametocytes", "design": "BacTiter-Glo ATP luminescence viability of purified stage V gametocytes in 384-well plates, per cent inhibition versus DMSO", "details": "48 h, 5 µM; inhibitor", "units": {"% Inhibition": "%"}, "values": [
      {"molecule": "COc1ccccc1N1CCN(Cc2c(O)ccc3cc(Br)ccc23)CC1", "note": "[TCMDC-123565]", "% Inhibition": 17.32},
      {"molecule": "CCOc1c(OC)ccc2c1CCN(CCN1CCC(NC(=O)c3ccc(-c4cccc(C(F)(F)F)c4C(F)(F)F)cc3)CC1)C2", "note": "[TCMDC-135432]", "% Inhibition": -45.25},
      {"molecule": "c1ccc(CNCCn2c(-c3ccc4c(c3)CCO4)nc3c(N4CCCC4)cccc32)cc1", "note": "[TCMDC-134289]", "% Inhibition": 92.48},
      {"molecule": "Clc1cc(Nc2ccnc3ccc(Br)cc23)ccc1Oc1ccc(Cl)c2ccccc12", "note": "[TCMDC-123834]", "% Inhibition": -13.4},
      {"molecule": "COc1cc(NC(=O)c2sc(-c3ccc(Cl)cc3)cc2NC(=O)c2cccc(N(C)C)c2)ccc1OCCN1CCCC1", "note": "[TCMDC-135403]", "% Inhibition": 72.06},
      {"molecule": "OCC1CCN(Cc2cccc(-c3ccc(-c4nc5ccc(C(F)(F)F)cc5[nH]4)cc3)c2)CC1", "note": "[TCMDC-133123]", "% Inhibition": 76.36},
      {"molecule": "Cc1cc(N(C)C)nc(Nc2ccc(NC(=O)C(C)Oc3ccccc3)cc2)n1", "note": "(stereo not drawn) [TCMDC-124974]", "% Inhibition": 7.49},
      {"molecule": "COc1cc(Nc2ccc3cc(S(=O)(=O)N4CCCCC4C)ccc3n2)cc(OC)c1OC", "note": "(stereo not drawn) [TCMDC-125163]", "% Inhibition": -47.67},
      {"molecule": "O=C(NCCN1CCC(NC(=O)c2ccc(-c3ccccn3)s2)CC1)c1ccc(Cl)c(Cl)c1", "note": "[TCMDC-141947]", "% Inhibition": -22.55},
      {"molecule": "Cc1nn(CC(C)C)c2sc(C(=O)N3CCN(S(=O)(=O)c4ccc(C#N)cc4)CC3)cc12", "note": "[TCMDC-125045]", "% Inhibition": 90.92},
      {"molecule": "C[C@H](Nc1c(Nc2ccc3[nH]ccc3c2)c(=O)c1=O)C1CCCCC1", "note": "[TCMDC-138193]", "% Inhibition": -95.47},
      {"molecule": "CCCCNc1nc(NCCCC)c2c(C)c(Cc3ccccc3)c(NCCCC)nc2n1", "note": "[TCMDC-138062]", "% Inhibition": 134},
      {"molecule": "CCN(CC)c1ccc(C(=O)Cn2ccc(=N)cc2)cc1", "note": "[TCMDC-139029]", "% Inhibition": -2.203},
      {"molecule": "CCCOc1ccc(N2C(N)=NC(N)=NC2(C)C)cc1", "note": "[TCMDC-137702]", "% Inhibition": -17.71},
      {"molecule": "CC(C)N1CCC(N(Cc2ccc(-c3ccc(C(F)(F)F)cc3)cc2)C(=O)Cn2c(CCc3cccc(F)c3F)cc(=O)c3cn(C)nc32)CC1", "note": "[TCMDC-136048]", "% Inhibition": 117.7},
      {"molecule": "O=C(Nc1cc(Cl)ccc1O)c1cc(-c2ccccc2O)no1", "note": "[TCMDC-125274]", "% Inhibition": -14.42},
      {"molecule": "N#Cc1ccc(CN2CCC(Oc3ccc(NC(=O)c4cccs4)cc3Cl)C2)cc1", "note": "(stereo not drawn) [TCMDC-133962]", "% Inhibition": 5.438},
      {"molecule": "CC(C)Nc1cc(C(=O)N[C@@H](Cc2ccccc2)[C@H](O)CNC(C)(C)c2cccc(C(F)(F)F)c2)cc(N2CCCCS2(=O)=O)c1", "note": "[TCMDC-135204]", "% Inhibition": 0.5792},
      {"molecule": "NCCCNc1nc(Nc2ccc(C(F)(F)F)cc2F)c2c(=O)[nH]ccc2n1", "note": "[TCMDC-135056]", "% Inhibition": 108.1},
      {"molecule": "FC(F)(F)c1cccc(CNC2CCN(CC3CCCCC3)CC2)c1", "note": "[TCMDC-141660]", "% Inhibition": -52.78},
      {"molecule": "COc1ccc2nc3cc(Cl)ccc3c(NCCNCC(O)CO)c2n1", "note": "(stereo not drawn) [TCMDC-137938]", "% Inhibition": 74.53},
      {"molecule": "CCCCCCN1CCC(NCc2ccc(C(F)(F)F)cc2)CC1", "note": "[TCMDC-141669]", "% Inhibition": -50.38},
      {"molecule": "Nc1c2c(nc3ccc(NC(=O)CCCc4ccccc4)cc13)CCCC2", "note": "[TCMDC-139057]", "% Inhibition": 98.45},
      {"molecule": "Cc1ccccc1C1CCN(C2CCC(NC(=O)c3cc(-c4ccc(Cl)cc4)cs3)CC2)CC1", "note": "(stereo not drawn) [TCMDC-133529]", "% Inhibition": 65.99},
      {"molecule": "CN1CC=C(c2csc3ccc(NC(=O)Nc4ccc(-c5ccncc5)c(Cl)c4)cc23)CC1", "note": "[TCMDC-139226]", "% Inhibition": -3.853},
      {"molecule": "Cc1[nH]c(C)c(-c2ccc(C(F)(F)F)cc2)c(=O)c1Br", "note": "[TCMDC-137429]", "% Inhibition": 90.2},
      {"molecule": "CNc1ccc(CNCc2ccc(-c3ccc(-c4nc5cc(C(F)(F)F)ccc5[nH]4)s3)cc2)cc1.O=C(O)C(F)(F)F", "note": "[TCMDC-132985]", "% Inhibition": 42.48},
      {"molecule": "O=C(Nc1ccc(Cl)c(Cl)c1)N1CCC(CN2CCC(c3c[nH]c4ccccc34)CC2)CC1", "note": "[TCMDC-140195]", "% Inhibition": -22.77},
      {"molecule": "O=C(Nc1ccc(Cl)c(Cl)c1)Nc1ccccc1N1CCNCC1", "note": "[TCMDC-133727]", "% Inhibition": 92.01},
      {"molecule": "Cc1cc(Cl)c(S(=O)(=O)N(C)c2ccccc2)cc1OCC(=O)NC1CCCCC1", "note": "[TCMDC-124368]", "% Inhibition": -27.39},
      {"molecule": "Cc1cccc(Cn2ccc3c4c(N)nc(N)nc4ccc32)c1", "note": "[TCMDC-137814]", "% Inhibition": 60.36},
      {"molecule": "COCCOC(=O)C(=O)c1c(-c2ccccc2)c(-c2ccc(OC)c(OC)c2)c2c3cc(OC)c(OC)cc3ccn12", "note": "[TCMDC-125087]", "% Inhibition": 52.27},
      {"molecule": "CN(c1ccc(C(=O)N[C@@H](CCC(=O)O)C(=O)O)cc1)S(=O)(=O)c1ccc2nc(N)[nH]c(=O)c2c1", "note": "[TCMDC-137344]", "% Inhibition": 2.989},
      {"molecule": "CS(=O)(=O)n1c(CN2CCN(c3ncc(C(F)(F)F)cc3Cl)CC2)nc2ccccc21", "note": "[TCMDC-134291]", "% Inhibition": 88.45},
      {"molecule": "CN1CCCN(Cc2ccc(-c3ccc(NS(=O)(=O)c4cccc5cccnc45)cc3)cc2)CC1", "note": "[TCMDC-136478]", "% Inhibition": 98.81},
      {"molecule": "CC(C)COc1ccc(Cl)cc1Cc1nc(-c2nc3ccc(CN4CCN(C)CC4)cc3[nH]2)co1", "note": "[TCMDC-136812]", "% Inhibition": 12.89},
      {"molecule": "O=C(Nc1ccccc1O)c1ccc(S(=O)(=O)c2ccc(Cl)cc2)cc1", "note": "[TCMDC-123689]", "% Inhibition": 47.63},
      {"molecule": "CC(C)(C(=O)Nc1ccc(C2CCC(NCC3CC3)CC2)c(Cl)c1)c1cccc(OC(F)F)c1", "note": "(stereo not drawn) [TCMDC-134643]", "% Inhibition": 32},
      {"molecule": "Fc1cccc(Cl)c1-c1nc(NCCC(c2ccccc2)c2ccccc2)no1", "note": "[TCMDC-134175]", "% Inhibition": -12.09},
      {"molecule": "COc1ccc(-c2cccc(NC(=O)c3cccc(C#N)c3)c2)cc1CN1CCCN(C)CC1", "note": "[TCMDC-132621]", "% Inhibition": 35.38},
      {"molecule": "CN(CCCN(C)c1cc(NC(=O)c2cccc(F)c2)ccn1)Cc1cccc(O)c1", "note": "[TCMDC-134952]", "% Inhibition": -21.83},
      {"molecule": "CCC(CC)(Cc1ccccc1)NC(=O)[C@H](Cc1ccc(OC)c(OC)c1)Nc1ccc(C#N)c2ccccc12", "note": "[TCMDC-136638]", "% Inhibition": 82.88},
      {"molecule": "NC(=O)c1cnc2cc(-c3ccncc3)cc(Nc3ccc(NC(=O)C4CCCCC4)cc3)c2c1", "note": "[TCMDC-135182]", "% Inhibition": -67.69},
      {"molecule": "CCC(C)NC(=O)CN1CN(c2ccccc2)C2(CCN(C(=O)c3ccc(C(C)(C)C)cc3)CC2)C1=O", "note": "(stereo not drawn) [TCMDC-125176]", "% Inhibition": -75.94},
      {"molecule": "NCC(=O)c1cc2c(cc1N)OCCO2", "note": "[TCMDC-131879]", "% Inhibition": -22.77},
      {"molecule": "Nc1nc2c(ncn2OC[C@H](CO)OCP(=O)(O)O)c(=O)[nH]1", "note": "[TCMDC-131639]", "% Inhibition": 4.722},
      {"molecule": "CC(C)(C)c1ccc2nc(-c3ccc(C(=O)NCc4cccc(C(F)(F)F)c4)cc3)[nH]c2c1", "note": "[TCMDC-140454]", "% Inhibition": 18.91},
      {"molecule": "FC(F)(F)c1ccc2[nH]c(-c3ccc(-c4ccc(CNCC5CCCO5)cc4)cc3)nc2c1.O=C(O)C(F)(F)F", "note": "(stereo not drawn) [TCMDC-133096]", "% Inhibition": -14.34},
      {"molecule": "O=C(c1ccc(Cl)c(Cl)c1)N1CCc2c([nH]c3ccccc23)C1CN1CCCC1", "note": "(stereo not drawn) [TCMDC-139011]", "% Inhibition": 81.19},
      {"molecule": "CC(=O)c1ccc(NC(=O)Nc2ccc(N(C)c3ccnc(Nc4cccc(CS(C)(=O)=O)c4)n3)cc2)cc1", "note": "[TCMDC-138736]", "% Inhibition": -10.01},
      {"molecule": "Oc1ccccc1CNCC(O)c1cccc(C(F)(F)F)c1", "note": "(stereo not drawn) [TCMDC-140303]", "% Inhibition": 18.18},
      {"molecule": "COc1ccc(CNC2CCN(C)CC2)cc1-c1ccc(S(=O)(=O)NCC2CCCO2)s1", "note": "(stereo not drawn) [TCMDC-132478]", "% Inhibition": 30.18},
      {"molecule": "Fc1ccc2nc(-c3cccc(-c4ccc(CN5CCN(CCN6CCOCC6)CC5)cc4)c3)[nH]c2c1", "note": "[TCMDC-133942]", "% Inhibition": 39.55},
      {"molecule": "CC(C)(C)N1CCC(N(Cc2ccc(-c3ccc(C(F)(F)F)cc3)cc2)C(=O)Cn2c(CCc3cccc(F)c3F)cc(=O)c3ccccc32)CC1", "note": "[TCMDC-136007]", "% Inhibition": 109.9},
      {"molecule": "Cc1ccc(Nc2ccnc(Nc3ccc(C)c(F)c3)n2)cc1O", "note": "[TCMDC-138498]", "% Inhibition": 0.05121},
      {"molecule": "Nc1ccc(-c2nc3cc(C4=N[C@H]5CCCC[C@H]5N4)ccc3o2)cc1[N+](=O)[O-]", "note": "[TCMDC-137253]", "% Inhibition": 108.2},
      {"molecule": "CCOC(=O)c1sc(C(C)Nc2ccccc2)nc1-c1ccccc1", "note": "(stereo not drawn) [TCMDC-135642]", "% Inhibition": 18.56},
      {"molecule": "CCOC(=O)C1=C(C)N=c2sc(=Cc3cc(Cl)ccc3O)c(=O)n2C1c1ccc(OC)cc1", "note": "(stereo not drawn) [TCMDC-124112]", "% Inhibition": -5.89},
      {"molecule": "O=C(/C=C/c1ccc(Cl)c(Cl)c1)NCCCCN1CCCN(C(=O)Nc2ccc(C(F)(F)F)cc2)CC1", "note": "[TCMDC-135930]", "% Inhibition": -28.77},
      {"molecule": "CS(=O)(=O)c1ccc(-c2cc(C(F)(F)F)nc(N[C@@H]3CCCC[C@H]3OCc3ccccc3)n2)cc1", "note": "[TCMDC-138567]", "% Inhibition": -4.461},
      {"molecule": "COc1ccc(NC(=O)c2ccc(-c3cc(NC(=O)c4ccnc(N5CCCC5)c4)ccc3C)s2)cc1N1CCN(C)CC1", "note": "[TCMDC-136373]", "% Inhibition": 32.31},
      {"molecule": "O=c1c2ccccc2nc(/C=C/c2ccc([N+](=O)[O-])cc2)n1-c1ccccn1", "note": "[TCMDC-125664]", "% Inhibition": 33.94},
      {"molecule": "CN(C)C(=S)N=Nc1c(O)[nH]c2ccc(OC(F)(F)F)cc12", "note": "[TCMDC-141099]", "% Inhibition": -50.91},
      {"molecule": "N#Cc1cncc(-c2nc3c(N4CCC(Cc5ccccc5)CC4)cccc3n2C2CCNC2)c1", "note": "(stereo not drawn) [TCMDC-133545]", "% Inhibition": 7.232},
      {"molecule": "CC(=O)N1N=C(c2ccc(Cl)cc2)Sc2c1nc(-c1ccccc1)n2C(C)=O", "note": "[TCMDC-124899]", "% Inhibition": 80.4},
      {"molecule": "CCOC(=O)c1[nH]c(-c2ccccc2)nc1NC(=S)NC1CCCCC1", "note": "[TCMDC-131430]", "% Inhibition": 5.591}
    ]}
  ]
}
